TbREL1 primary: TbREL1 RNA ligase inhibitors, primary screen, biochemical, FRET fluorescence; AID 1117264, 2014; TbREL1 RNA ligation; actives 0.49% (n = 89,000); inhibition, % at 9.66 µM;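 active means inhibition above the mean inhibition across all screened compounds plus 3 SD, cut at about 11% in these data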;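 further: 0% = plate median of test wells and 100% = NSC42067 control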
Target sequence (P86926 whole entry, looked up): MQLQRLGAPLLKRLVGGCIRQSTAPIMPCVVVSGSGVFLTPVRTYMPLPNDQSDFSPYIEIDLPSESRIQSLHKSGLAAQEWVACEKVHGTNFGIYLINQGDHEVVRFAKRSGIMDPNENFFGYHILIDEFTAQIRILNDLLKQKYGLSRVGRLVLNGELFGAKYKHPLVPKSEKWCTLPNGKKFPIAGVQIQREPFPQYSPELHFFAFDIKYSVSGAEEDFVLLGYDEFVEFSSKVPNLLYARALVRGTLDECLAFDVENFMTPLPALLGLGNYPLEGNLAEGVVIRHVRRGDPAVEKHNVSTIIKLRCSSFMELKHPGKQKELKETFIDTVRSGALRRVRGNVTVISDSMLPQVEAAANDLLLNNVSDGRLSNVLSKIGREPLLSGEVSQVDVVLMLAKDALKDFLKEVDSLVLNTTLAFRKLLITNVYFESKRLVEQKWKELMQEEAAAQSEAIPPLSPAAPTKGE
TbREL1 confirm: TbREL1 RNA ligase inhibitors, confirmation, biochemical, FRET fluorescence, triplicate | inhibition, % at 9.66 µM | TbREL1 RNA ligation | shares compounds with TbREL1 primary | actives 37% (n = 390);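 active means mean inhibition across replicates above a set limit taken from the earlier primary screen, cut at about 11% in these data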;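 further: 0% = REL1 with substrate and DMSO and 100% = REL1 plus control inhibitor NSC42067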
An asterisk follows results filed as active. This excerpt belongs to a sample that is enriched for hits.

SMILES	TbREL1 primary	others
O=C1CC(N2CCN(S(=O)(=O)c3ccccc3F)CC2)C(=O)N1c1ccccc1F (stereo not drawn)	11.2*	TbREL1 confirm=-2.5
O=[N+]([O-])c1ccc(N2CCCC2)cc1NC1CC1	0.1
CCCC(C)C(=O)NC1CCCCN(Cc2ccc(C)cc2)C1=O (stereo not drawn)	2.9
COc1ccc(/C=N/NC(=O)c2cccc(NC(=O)c3ccccc3Cl)c2)cc1	1.6
C#CCOCCOCCOCCNc1nc(N2CCOCC2)nc(N2CCN(C(=O)[C@H](CCC(=O)O)n3cc(C(N)CO)nn3)CC2)n1 (stereo partly drawn)	15.7*	TbREL1 confirm=5.0
CCOc1ccc(-n2c(SCC(=O)Nc3ccccc3-c3ccccc3)nnc2-c2cccs2)cc1	-0.4
Nc1cc(S(=O)(=O)c2ccc(O)c(N)c2)ccc1O	-2.4
CCC[C@H]1[C@H](N)CC[C@@]23CCCN2C(=O)CCC[C@@H]13	9.2
COc1ccc(CCNC(=O)c2c(N)[nH]c(C(=O)c3ccccc3)c2-c2ccc(N(C)C)cc2)cc1	-4.2
CCOC(=O)c1csc(NC(=O)C2CCCN(S(=O)(=O)c3cccs3)C2)n1 (stereo not drawn)	0.4
CC(C)CC(=O)NN1CCCCC1	1.2
CN(C)/C=C1/C(=O)N(c2ccc([N+](=O)[O-])cc2)N=C1c1ccccc1	-0.8
COc1ccc2ccccc2c1C=NNC(=O)c1cc(-c2ccc(C)c(C)c2)n[nH]1	7.0
CCCCCn1c(=N)n(CC(O)COc2ccccc2OC)c2ccccc21 (stereo not drawn)	11.4*	TbREL1 confirm=9.9
O=C(CSc1nc2ccccc2nc1N1CCCCC1)N1CCN(S(=O)(=O)c2cc(Cl)ccc2Cl)CC1	-1.7
CCCCNC(=O)C[C@H]1C[C@@]2(C(=O)OC)C(=C[C@H](C3CCCC3)O[C@@H]2C)N(Cc2cccc3ccccc23)C1=O	4.6
Fc1ccccc1OCCCN1CCOCC1	10.6
Cc1n[nH]c(C)c1NC(=O)CN1CCN(S(=O)(=O)c2ccc(C(F)(F)F)cc2)CC1	11.3*	TbREL1 confirm=3.6
COCCNC(=O)c1c(N)[nH]c(C(=O)c2ccc(Br)cc2)c1-c1c(OC)ccc2ccccc12	-0.9
CCOc1ccc(-n2c(SCC(=O)Nc3cc4oc5ccccc5c4cc3OC)nnc2-c2cccc(Cl)c2)cc1	1.3
CC(C)c1cc(C(=O)NCCc2ccccc2)no1	11.4*	TbREL1 confirm=1.3
C/C=C(/C)C(=O)Nc1cccc(C2=NOC3(C2)C[C@H](C(N)=O)N(C(=O)c2ccccc2)C3)c1 (stereo partly drawn)	-2.2
O=C(CSc1nc2ccccc2c(=O)n1-c1ccc(Cl)cc1)NNC(=S)Nc1ccccc1	-8.1
COC(=O)C(Cc1ccc(O)cc1)NC(=O)Cn1cc(C)c(=O)[nH]c1=O (stereo not drawn)	11.2*	TbREL1 confirm=3.1
Cn1cccc1C(=O)N1CCN(S(=O)(=O)c2ccccc2F)CC1	-2.9
SMILES	TbREL1 primary	others
O=S(=O)(c1cc(Cl)cc(Cl)c1)N1CCN(c2nc(-c3cccs3)nc3ccccc23)CC1	11.9*	TbREL1 confirm=6.0
O=C(Nc1cccs1)Nc1c(F)cc(F)cc1Br	-0.3
C=CC[C@@H](Cc1ccc(F)cc1)C(=O)OC[C@@H]1CCCN1C(=O)[C@@H](CC=C)CC(=O)NCCO	-2.3
COC(=O)C1CCCN(C(=O)C2CCN(S(=O)(=O)c3cccs3)CC2)C1 (stereo not drawn)	7.0
COC(=O)C1=C(C)N(Cc2ccc(C(F)(F)F)cc2)C(=NCc2ccccc2C(F)(F)F)NC1c1ccccc1C(F)(F)F (stereo not drawn)	17.0*	TbREL1 confirm=23.1*
CC(C)(C)c1ccc(-c2nnc3n2N=C(c2ccc(-c4ccccc4)cc2)CS3)cc1	0.5
Nc1ccc(S(=O)(=O)O)cn1	0.6
COc1ccc([C@H]2OC(=O)C[C@H]2C(=O)N2CCN(c3ccccc3Cl)CC2)cc1OC	0.2
COc1ccc(C(=O)CSc2nnc(-c3n[nH]c4c3CCC4)n2N)cc1OC	0.0
COc1ccc(C(C)=O)cc1CC1(C)C(=O)Nc2ccc(-c3cccc(C(F)(F)F)c3)cc21 (stereo not drawn)	1.5
Nc1ccc(-c2nc3ccc([N+](=O)[O-])cc3[nH]2)cc1	3.0
O=C(c1cccc(Cl)c1)N1CCN(c2ccnc3cc(Cl)ccc23)CC1	-2.7
CCOC(=O)[C@]12CCCC3=C1N(CCC3)C(=O)[C@@H](CC(=O)N1CCOCC1)C2	1.1
Cc1ccc(C2(C)NC(=O)N(CC(=O)NCCC3=CCCCC3)C2=O)cc1 (stereo not drawn)	-0.8
O=C(c1ccccc1)c1nnc(-c2ccccc2F)o1	2.3
Cc1nc(N)nc(N)c1/C=C/C(C)(C)c1ccc(Cl)cc1	14.8*	TbREL1 confirm=7.5
CCN(CC)CCn1c(=N)n(CC(O)COc2ccccc2)c2ccccc21 (stereo not drawn)	3.3
C[C@H]1[C@@H](OC(=O)NCc2cccs2)CC[C@@]23CCCN2C(=O)CCC[C@@H]13	3.6
CCOC(=O)Cc1nnc(NC(=O)c2ncn[nH]2)s1	11.4*	TbREL1 confirm=7.4
Cc1ccc(C(C(=O)NC2CCCCC2)N(C(=O)Cc2c[nH]c3ccccc23)c2ccccc2C)o1 (stereo not drawn)	-0.5
COCC(=O)N1CCC(C(=O)NCC2COc3ccccc3O2)CC1 (stereo not drawn)	0.0
CCn1c(COc2cc(C)ccc2C(C)C)nnc1SCC(=O)Nc1nccs1	12.2*	TbREL1 confirm=6.6
Cc1ccc(C(=O)N/C(=C\c2ccc(-c3cccc([N+](=O)[O-])c3)o2)C(=O)NC(C)(C)C)cc1	-2.0
Nc1[nH]c(C(=O)c2ccccc2)c(-c2ccc(Cl)cc2Cl)c1C(=O)NCCC1=CCCCC1	6.0
Cc1ccc(F)cc1C(=O)N(Cc1ccccn1)CC1CCCO1 (stereo not drawn)	-2.8
SMILES	TbREL1 primary	others
COc1cc(C(=O)N2CCN(S(=O)(=O)c3cc(C)ccc3C)CC2)ccc1OCC(=O)N1CCOCC1	6.6
C[C@H]1[C@@H](OC(=O)Nc2ccc(C(F)(F)F)cc2)CC[C@@]23CCCN2C(=O)CCC[C@@H]13	-3.2
COC(=O)[C@]12C[C@H](CC(=O)NCc3ccc(OC)c(OC)c3)C(=O)N(Cc3ccc(Cl)cc3Cl)C1=C[C@H](COCc1ccccc1)O[C@@H]2C	-1.1
O=C(CN1C(=O)c2ccccc2C1=O)Nc1cccc2cccnc12	-3.8
C/C(=N\NC(=O)C1CC1)c1ccc(OC(F)F)cc1	16.4*	TbREL1 confirm=4.2
COc1ccc(F)c(-c2nc(CN3CCN(C(=O)c4ccco4)CC3)c(C)o2)c1	-2.8
COc1cccc(NC(=O)CSCC(=O)Nc2ccccc2)c1	-1.2
COc1cc([N+](=O)[O-])cc(/C=N/NC(=O)Cn2nc(C)cc2C)c1O	17.2*	TbREL1 confirm=3.9
Oc1ccccc1C=NN1CCN(Cc2ccccc2)CC1	-4.0
COc1ccccc1/C=C/C(=O)NNC(=O)c1cccs1	11.5*	TbREL1 confirm=4.4
CC1CCN(C2CCN(S(=O)(=O)c3ccc(C(F)(F)F)cc3)CC2)CC1	24.4*	TbREL1 confirm=0.5
COc1ccc(NC(=O)CSc2nc(C)cc(=O)[nH]2)cc1OC	-0.1
O=C(Cc1ccccc1)NCC(=O)Nc1cccc(Br)c1	-0.1
Cc1ccc(C)c(OCCCNCc2ccccc2)c1	10.5
Fc1ccccc1-c1n[nH]c(=S)n1N=Cc1ccc(OCc2ccccc2)cc1	-7.6
Cc1cc(C)nc(N2CCN(C(=O)CSc3nc4ccccc4nc3N3CC(C)OC(C)C3)CC2)n1 (stereo not drawn)	-1.2
O=C(CNc1ccc2ccccc2c1)N/N=C/c1ccccn1	-7.4
COc1ccc(-c2oc3ncnc(N)c3c2-c2ccccc2)cc1	3.8
CC(C)CSc1nnc(-c2ccco2)n1C	1.2
Cc1cc(NS(=O)(=O)c2ccc(NC(=O)CSc3nnc(-c4cnccn4)n3-c3ccccc3)cc2)nc(C)n1	-1.8
O=C(O)CCCc1nc2ccccc2s1	0.4
O=C(CSc1nc2ccccc2nc1N1CCCC1)N1CCN(C(c2ccccc2)c2ccccc2)CC1	0.6

Screens from PubChem BioAssay.
